Bioassay records as filed in PubChem.
GLP1R ag: qHTS of GLP-1 Receptor Agonists | hit rate 0.007% among 380,000 | HEK293 GLP-1R CRE-luciferase, luminescence, 4-6 h; cells express a hypersensitive GLP-1R form | Potency, µM (series often up to 45.6 µM), inactives show top-dose activation, usual class: activators; also: % of control where 0% means no effect
GLP1R cytotox: qHTS of GLP-1 Receptor Inverse Agonists: Cytotox Screen; HEK293 cAMP-luciferase reporter cells, luminescence, 24 h; Potency, µM (titrated, usually from 38.3 µM), for the others: at the top dose activity change, negative = inhibition, hits mostly inhibitors; hit rate 0.13% among 410,000; AID 624418, 2012;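 also: loss of luciferase light is scored as toxicity; % is scaled to controls: 0 for no effect and ±100 for the full control effect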
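To flag toxic compounds, the library was rerun on cells for 24 hr at 37 deg C and 5% CO2. Viability-linked luminescence was captured 12 min after adding luciferase detection reagent.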
GLP1R inv ag: qHTS of GLP-1 Receptor Inverse Agonists (Inhibition Mode). Glucagon-like peptide 1 receptor (Homo sapiens), P43220. HEK293 GLP-1R CRE-luciferase, luminescence, 24 h; GLP-1R form is constitutively active. Potency, µM (series often up to 38.3 µM), without a hit: at the top dose activity change, negative = inhibition, usual class: inhibitors. hit rate 1.6% among 410,000. AID 624417, 2012; also: % is scaled to controls: 0 for no effect and ±100 for the full control effect; nearly all actives have a fitted effect of over 55% in size
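Using stably transfected HEK293 (constitutively active GLP-1R, cAMP-luciferase reporter), compounds were incubated 24 hr and luciferase measured by luminescence.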
PTHR1 agonist: qHTS for PTHR1 Agonists: Primary Screen; Parathyroid hormone/parathyroid hormone-related peptide receptor (Homo sapiens), Q03431; HEK293 GP2 PTHR1 cells, GloSensor cAMP luminescence, 1 h; Potency, µM (highest dose often 115 µM), for inactives: at the top dose activation, hits mostly activators; hit rate 0.075% among 410,000; AID 743266, 2014; also: nearly all actives have a fitted effect of over 55% in size
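HEK-293-derived GP2 cells expressing PTHR1 and a GloSensor cAMP reporter, 3,000/well, plated overnight, given luciferin plus IBMX (each 0.5 mM as added) for 1 h at 37 °C, then compound for 1 h at 37 °C. Luminescence was read after 15 min at room temperature.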
* = called active by the depositor; i = inactive; ? = inconclusive; nt = no result given; [ ] = dose if it differs, or a comment. A selection: hits, their analogues and other compounds. The true share with any hit is near 1.7%. Calls follow the shape of the dose curve; as a rule, active = well fitted curve in the direction sought with a large enough effect; inconclusive = small, poorly fitted or top-dose-only effect, or another doubt; inactive = no such curve, though single readings can be large; an effect the other way counts as inactive or inconclusive. Potency is read from the fitted curve at half-maximal effect.

SMILES	GLP1R ag	GLP1R cytotox	GLP1R inv ag	PTHR1 agonist
c1ccc(-c2cc3nc(NCC4CC4)nc(NCC4CCCCC4)c3s2)cc1	-5%	?	2µM*	-74%
Cc1ccc(NC(=S)/C(=C(\[O-])c2ccc(Cl)s2)[n+]2cccc(CO)c2)cc1C	-14%	-21%	?	i
O=C(Nc1cccc(NC(=O)c2cc([N+](=O)[O-])ccc2Cl)n1)c1cc([N+](=O)[O-])ccc1Cl	18%	?	4µM*	-20%
COCCNC(=O)C(c1ccco1)N(C(=O)Cn1nnc2ccccc21)c1ccccc1C (stereo not given)	-9%	-21%	?	i
CNc1sc(C(=O)c2ccc(F)cc2)c(N)c1-c1nc2ccccc2s1	10%	11µM*	0%	-5%[57.5 µM]
COc1ccc2oc(=O)c(C(=O)NCCc3c(C)[nH]c4c(C)cccc34)cc2c1	20%	-11%	?	-39%
COc1ccc(N2CC(NC(=O)c3cc4ccccc4o3)CC2=O)cc1OC (stereo not given)	0%	7%	8%	1%
O=C(CSc1nnc(-c2ccco2)n1Cc1ccccc1)OC1CCCCC1	1%	-20%	10µM*	-21%
[O-][n+]1ccccc1SCc1ccccc1	2%	3%	20%	0%
O=C(CC1Sc2ccccc2NC1=O)NNc1cccc(Cl)c1Cl (stereo not given)	2%	-9%	2µM*	-30%
CSCCC(NC(=O)c1ccccc1)C(=O)N1CCN(C(=O)c2ccccc2)CC1 (stereo not given)	-2%	0%	11%	i
Cc1ccc(NC(=S)NCc2ccc3[nH]c4c(c3c2)CCCC4)cc1	11%	?	13µM*	-18%
CCCCCCCCCCCCCCCC[n+]1cccc2ccccc21	-18%	?	?	-7%
Cc1ccc(S(=O)(=O)N2CCC(C(=O)NCc3ccccc3CN3CCCC3)CC2)cc1C	0%	-27%	4.5µM*	i
CCCCC(CC)C(=O)Oc1ccc(O)c(C(C)(C)C)c1 (stereo not given)	17%	?	5.6µM*	-5%
COc1cc(/C=N/Nc2nc(Nc3ccccc3)nc(N3CCOCC3)n2)ccc1OC(=O)c1ccco1	5%	-26%	4.5µM*	-13%
COc1ccccc1CC(=O)N(Cc1ccccc1)c1ccc(C)cc1	12%	-20%	8.9µM*	i
CCOc1ccccc1CNC(=O)C1CCN(Cc2cc3ccccc3n2Cc2ccccc2)CC1	nt	0%	?	-7%
COc1ccc(C)cc1NC(=O)CCCN1C(=O)C(c2ccccc2)Oc2cccnc21 (stereo not given)	29%	0%	10µM*	-25%
CCOc1cc(C(=O)NCC(c2ccc(N(C)C)cc2)N2CCOCC2)cc(OCC)c1OCC (stereo not given)	nt	1%	3%	i
CCCn1c(SCc2nc(-c3ccccc3OCC)no2)nnc1-c1ccc(Cl)cc1	nt	-14%	10µM*	-31%
Cc1ccc(Cl)cc1-n1ncc2c(NCCCc3ccccc3)ncnc21	nt	-1%	11µM*	-39%
CCN(CC(=O)Nc1ccccc1C(F)(F)F)C(=O)c1cc(-c2cccs2)nn1-c1ccccc1	0%	7%	?	-38%
O=C(Nc1ccc(Cl)cc1)Nc1ccc(Cl)c(C(F)(F)F)c1	-4%	nt	nt	nt
Cc1ccc([C@@H]2CC=C(C(=O)O)[C@H](c3ccc(Cl)cc3)N2S(=O)(=O)c2ccccc2C)cc1	-3%	-18%	8.9µM*	-29%
OC(CNCCc1ccccc1)COc1ccc(OCC(O)CNCCc2ccccc2)cc1 (stereo not given)	4%	?	?	i
Nc1cc(C(=O)O)c(N)c2c1C(=O)c1ccccc1C2=O	0%	?	?	i
[O-]/C(=C(\C(=S)Nc1ccc(SC(F)F)cc1)[n+]1ccccc1)c1cc(Cl)ccc1Cl	11%	-11%	6.3µM*	-33%
Cc1ccc(C(=O)N2c3ccccc3N(Cc3ccccc3)C(=O)C2(C)C)cc1	0%	26%	11µM*	-22%[57.5 µM]
COc1ccc(S(=O)(=O)N2CC3CCCN3c3ccc(C(F)(F)F)cc32)cc1 (stereo not given)	-6%	-2%	-15%	-71%
